# Laboratory results taken from patent US20260200999, “SYNTHETIC TRANSCRIPTION FACTORS” (ETH ZURICH, published 2026).
# What was measured:
# [1] = biological target: T1, MTERF1 73-399::RelA 430-551 (Homo sapiens, UniProt Q99551 SEQ:1-327); assay: cell_activity; HEK293 reporter; reduced but not abolished; conditions: tags: RelA 430-551 TAD fusion; dsDNA, one strand shown
# T1 chain: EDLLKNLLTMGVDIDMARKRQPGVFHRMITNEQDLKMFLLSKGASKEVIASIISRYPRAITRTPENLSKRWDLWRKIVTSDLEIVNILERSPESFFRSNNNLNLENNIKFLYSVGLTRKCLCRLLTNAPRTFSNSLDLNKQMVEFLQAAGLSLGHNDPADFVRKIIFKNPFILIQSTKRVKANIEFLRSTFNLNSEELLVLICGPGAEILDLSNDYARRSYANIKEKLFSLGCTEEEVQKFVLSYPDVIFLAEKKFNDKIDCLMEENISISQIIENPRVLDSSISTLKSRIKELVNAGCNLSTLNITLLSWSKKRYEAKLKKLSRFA
# [2] = biological target: T2, MTERF1 104-399::RelA 430-551 (Homo sapiens, UniProt Q99551 SEQ:1-296); assay: as above; conditions: tags: RelA 430-551 TAD fusion; dsDNA, one strand shown
# T2 chain: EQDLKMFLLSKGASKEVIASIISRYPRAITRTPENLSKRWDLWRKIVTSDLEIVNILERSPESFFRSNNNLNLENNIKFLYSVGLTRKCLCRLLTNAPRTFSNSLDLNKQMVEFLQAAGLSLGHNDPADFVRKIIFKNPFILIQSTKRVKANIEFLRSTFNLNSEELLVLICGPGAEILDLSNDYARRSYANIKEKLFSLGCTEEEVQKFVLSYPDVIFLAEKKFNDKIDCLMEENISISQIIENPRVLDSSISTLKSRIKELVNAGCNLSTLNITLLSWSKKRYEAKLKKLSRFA
sequence,measurement,setting,value
TAAGATGGCAGAGCCCGGTAATTAAGATGGCAGAGCCCGGTAATTAAGATGGCAGAGCCCGGTAATTAAGATGGCAGAGCCCGGTAATTAAGATGGCAGAGCCCGGTAAT,binding signal,[1],~1.5 fold less than MTF
same,binding signal,[2],~1.5 fold less than MTF
